Laboratory results: PubChem BioAssay (Tox21)
Inconclusive results are not listed. Calls of active or inactive are those of the source. Unless noted, calls come from the whole dose curve; as a rule, active = well fitted cell-killing curve with a large enough effect in the repeat runs (not every such curve was filed as active); inconclusive = weak or mixed curves, or effect the other way; inactive = no such curve, though single readings can be large or run the other way.

target: Bile acid receptor (Homo sapiens) (UniProt Q96RI1); experiment: qHTS assay to identify small molecule antagonists of the farnesoid-X-receptor (FXR) signaling pathway (AID 743217; active = well fitted inhibition curve with a large enough effect in the signal ratio in the repeat runs, not every such curve was filed as active; the % refers to the signal ratio); conditions: HEK293T FXR-UAS-bla, beta-lactamase ratio, CDCA-stimulated, 16 h; series mostly up to 62.6 µM; activity change, negative = inhibition: at the top concentration
Procedure, shortened: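 In this cell-based antagonist screen, inhibition of CDCA-driven (50 uM final) UAS-beta-lactamase expression in HEK 293T cells was measured by FRET fluorescence following 16 h compound exposure at 37 °C.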
% is set by controls: 0 for no effect and ±100 for the full control effect; potency is the fitted concentration of half-maximal effect.

Bile acid receptor (Homo sapiens), sequence (Q96RI1 whole entry, looked up): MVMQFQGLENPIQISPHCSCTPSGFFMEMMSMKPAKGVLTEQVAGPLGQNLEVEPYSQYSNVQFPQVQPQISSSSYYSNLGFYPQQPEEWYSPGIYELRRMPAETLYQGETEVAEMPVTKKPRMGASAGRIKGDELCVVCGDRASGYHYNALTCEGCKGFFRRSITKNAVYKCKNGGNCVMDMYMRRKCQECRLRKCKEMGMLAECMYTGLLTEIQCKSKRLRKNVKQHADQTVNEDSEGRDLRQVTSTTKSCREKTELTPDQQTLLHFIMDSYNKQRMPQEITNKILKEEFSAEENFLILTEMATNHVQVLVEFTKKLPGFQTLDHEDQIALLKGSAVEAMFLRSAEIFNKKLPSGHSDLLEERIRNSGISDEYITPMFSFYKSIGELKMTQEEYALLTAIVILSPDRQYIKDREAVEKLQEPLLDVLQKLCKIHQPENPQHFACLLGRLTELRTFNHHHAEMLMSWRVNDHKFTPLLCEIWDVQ

Row | SMILES | Potency | activity change, negative = inhibition
1 | C/C=C/C(=O)Oc1c(CCCCCC(C)C)cc([N+](=O)[O-])cc1[N+](=O)[O-] | 24.5 µM (active) | 
2 | COC(=O)[C@]1(C)CCC[C@@]2(C)[C@H]1CC=C1C=C(C(C)C)CC[C@@H]12 |  | -14.3% (inactive)
3 | N[C@@H](CSSC[C@H](N)C(=O)O)C(=O)O |  | 8.01% [at 0.55 µM] (inactive)
4 | c1cc(OCC2CO2)cc(OCC2CO2)c1 (stereo unspecified) |  | -27.1% (inactive)

tested on: not listed separately; experiment: qHTS assay to identify small molecule agonists of the farnesoid-X-receptor (FXR) signaling pathway - cell viability counter screen (AID 743218; active = well fitted cell-killing curve with a large enough effect in the repeat runs; note: nearly all actives have a fitted effect of over 45% in size); conditions: FXR-bla HEK293T viability, CellTiter-Glo luminescence, 16 h; series mostly up to 62.6 µM; viability change, negative = cytotoxic: at the top concentration
Procedure, shortened: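 After 16 h at 37 C with test compounds, FXR-bla HEK 293T cells were given LiveBLAzer B/G substrate for 2 h at RT and then CellTiter-Glo; luminescence was taken after 30 min.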

Row | SMILES | viability change, negative = cytotoxic | Potency
5 | CCCCOC(=O)C(C)CC (stereo unspecified) | -22.4% (inactive) | 
6 | CCOC(=O)C1=C(C)NC(C)=C(C(=O)OCC)C1c1ccccc1/C=C/C(=O)OC(C)(C)C |  | 23.7 µM (active)
7 | CCN1CCN(c2cc(-c3ccc(F)cc3)c3c(n2)CCCCCC3)CC1 | -11.8% [at 29.1 µM] (inactive) | 
8 | CCN(CC)CCCN(c1ccccc1)C1Cc2ccccc2C1 | -20.9% (inactive) | 
9 | C[C@@]12C(=O)OC(=O)[C@]1(C)C1CCC2O1 |  | 11.9 µM (active)
10 | CCCCCCCOC(=O)c1ccc(O)cc1 | -5.21% (inactive) | 
11 | CC(C)c1cccc(C(C)C)c1N1C(=O)c2ccc(O)cc2C1=O | -15% (inactive) | 
12 | CN(C)c1ccc(N=NS(=O)(=O)O)cc1 | -19.7% (inactive) | 
13 | CCCCCCC(C)OC(=O)COc1nc(F)c(Cl)c(N)c1Cl (stereo unspecified) | 2.33% (inactive) | 
14 | CCO[Si](CCCSSSSCCC[Si](OCC)(OCC)OCC)(OCC)OCC | -25.4% (inactive) | 
15 | CCCCCCCCCCCCCOP(=O)(O)O | -2.95% (inactive) | 
16 | C=CC(=C)CCC=C(C)C | -28.2% (inactive) | 
17 | CCC(=O)OCCc1ccccc1 | -26% (inactive) | 
18 | CCc1ccc(O)c(C(C)(C)C)c1 | -16.6% (inactive) | 
19 | C[n+]1c2cc(N)ccc2cc2ccc(N)cc21 (tested in a mixture with another compound) |  | 15 µM (active)
20 | CC(C)(c1cc(Br)c(O)c(Br)c1)c1cc(Br)c(O)c(Br)c1 | -36.5% (inactive) | 
21 | Clc1ccccc1CN1CCc2sccc2C1 | 3.73% (inactive) | 
22 | CC1CCCNC1 (stereo unspecified) | -2.32% (inactive) | 
23 | N[C@@H](CSSC[C@H](N)C(=O)O)C(=O)O | -3.16% [at 0.55 µM] (inactive) | 
24 | c1ccc(Sc2ccccc2)cc1 | -18.7% (inactive) | 
25 | N#CSCSc1nc2ccccc2s1 | -19.5% (inactive) | 
26 | c1cc(OCC2CO2)cc(OCC2CO2)c1 (stereo unspecified) | -11.2% (inactive) | 
27 | O=C(O)c1cccc(Cl)n1 | 6.61% (inactive) | 
28 | COc1ccc2sc(C(=O)Nc3nnn[nH]3)c(OC(C)C)c2c1 | 1.22% (inactive) | 

target: Bile acid receptor (Homo sapiens) (UniProt Q96RI1); experiment: qHTS assay to identify small molecule agonists of the farnesoid-X-receptor (FXR) signaling pathway (AID 743220; active = well fitted activation curve with a large enough effect in the signal ratio in the repeat runs, not every such curve was filed as active; the % refers to the signal ratio); conditions: HEK293T FXR-UAS-bla, beta-lactamase FRET ratio, 16 h; series mostly up to 62.6 µM; activation: at the top concentration
Procedure, shortened: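 Beta-lactamase reporter under UAS control in GeneBLAzer FXR HEK 293T cells (5000/well) measured with LiveBLAzer FRET substrate after 2 h at room temperature. Compound exposure lasted 16 h at 37C.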

Row | SMILES | Potency | activation
29 | CCOC(=O)C1=C(C)NC(C)=C(C(=O)OCC)C1c1ccccc1/C=C/C(=O)OC(C)(C)C | 33.5 µM (active) | 
30 | CCCCCCCOC(=O)c1ccc(O)cc1 | inactive | 
31 | CCC(=O)OCCc1ccccc1 |  | -0.855% (inactive)
32 | Cc1nc(Nc2ncc(C(=O)Nc3c(C)cccc3Cl)s2)cc(N2CCN(CCO)CC2)n1 |  | -0.505% (inactive)
33 | CC(C)(c1cc(Br)c(O)c(Br)c1)c1cc(Br)c(O)c(Br)c1 | inactive | 
34 | N[C@@H](CSSC[C@H](N)C(=O)O)C(=O)O |  | -0.652% [at 0.55 µM] (inactive)
35 | Cc1ccc(CCn2c3c(c4cc(Cl)ccc42)CN(C)CC3)cn1 |  | -0.693% (inactive)
36 | COc1ccc2sc(C(=O)Nc3nnn[nH]3)c(OC(C)C)c2c1 |  | -0.869% (inactive)

tested on: not listed separately; experiment: qHTS assay to identify small molecule antagonists of the farnesoid-X-receptor (FXR) signaling pathway - cell viability counter screen (AID 743221); conditions: FXR-bla HEK293T viability, CellTiter-Glo luminescence, 16 h; series mostly up to 62.6 µM; activity change, negative = cytotoxicity: at the top concentration; note: nearly all actives have a fitted effect of over 50% in size
Procedure, shortened: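 CellTiter-Glo, 30 min RT, luminescence; same wells as the LiveBLAzer FRET read. Cells: FXR-UAS-bla HEK 293T. Treatment: compound with chenodeoxycholic acid 50 uM final, 16 h at 37 C.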

Row | SMILES | activity change, negative = cytotoxicity | Potency
37 | CCN1CCN(c2cc(-c3ccc(F)cc3)c3c(n2)CCCCCC3)CC1 | -1.08% [at 29.1 µM] (inactive) | 
38 | CCN(CC)CCCN(c1ccccc1)C1Cc2ccccc2C1 | -17.3% (inactive) | 
39 | C/C=C/C(=O)Oc1c(CCCCCC(C)C)cc([N+](=O)[O-])cc1[N+](=O)[O-] |  | 43.6 µM (active)
40 | C[C@@]12C(=O)OC(=O)[C@]1(C)C1CCC2O1 |  | 13.3 µM (active)
41 | CCCCCCCOC(=O)c1ccc(O)cc1 |  | inactive
42 | CN(C)c1ccc(N=Nc2ccccc2C(=O)O)cc1 | 7.96% (inactive) | 
43 | CC(C)c1cccc(C(C)C)c1N1C(=O)c2ccc(O)cc2C1=O | -24% (inactive) | 
44 | CN(C)c1ccc(N=NS(=O)(=O)O)cc1 | -17% [at 81.1 µM] (inactive) | 
45 | CCCCCCC(C)OC(=O)COc1nc(F)c(Cl)c(N)c1Cl (stereo unspecified) | 3.91% (inactive) | 
46 | COc1cc(C(=O)NS(=O)(=O)c2ccccc2C)ccc1Cc1cn(C)c2ccc(NC(=O)OC3CCCC3)cc12 | -2.71% (inactive) | 
47 | CCN(CC)CCSC(=O)C(c1ccccc1)c1ccccc1 | 7.79% (inactive) | 
48 | CCO[Si](CCCSSSSCCC[Si](OCC)(OCC)OCC)(OCC)OCC | -3.17% (inactive) | 
49 | CCCCCCCCCCCCCOP(=O)(O)O | -13.7% (inactive) | 
50 | COc1ccc(-n2nc(CCC(=O)N(C)O)cc2-c2ccc(Cl)cc2)cc1 | 1.83% (inactive) | 
51 | C=CC(=C)CCC=C(C)C | -18.4% (inactive) | 
52 | CCC(=O)OCCc1ccccc1 | 6.73% (inactive) | 
53 | CCc1ccc(O)c(C(C)(C)C)c1 | -16.5% (inactive) | 
54 | C[n+]1c2cc(N)ccc2cc2ccc(N)cc21 (tested in a mixture with another compound) | -9.34% (inactive) | 
55 | CC(C)(c1cc(Br)c(O)c(Br)c1)c1cc(Br)c(O)c(Br)c1 |  | inactive
56 | Brc1ccccc1-c1ccccc1 | 11.9% [at 81.1 µM] (inactive) | 
57 | CC(C)(C)C1=CC(=O)C=C(C(C)(C)C)C1=O | -15.1% (inactive) | 
58 | Clc1ccccc1CN1CCc2sccc2C1 | -1.15% (inactive) | 
59 | CC1CCCNC1 (stereo unspecified) | 8.86% (inactive) | 
60 | N[C@@H](CSSC[C@H](N)C(=O)O)C(=O)O | 5.98% [at 0.55 µM] (inactive) | 
61 | CC(C)OC(=O)c1cc(C(=O)OC(C)C)cc([N+](=O)[O-])c1 | 8.57% [at 81.1 µM] (inactive) | 
62 | c1ccc(Sc2ccccc2)cc1 | -0.862% (inactive) | 
63 | Cc1ccc(N)cc1O | -7.54% (inactive) | 
64 | c1cc(OCC2CO2)cc(OCC2CO2)c1 (stereo unspecified) | -1.67% (inactive) | 
65 | O=C(O)c1cccc(Cl)n1 | -0.574% (inactive) | 
66 | COc1ccc2sc(C(=O)Nc3nnn[nH]3)c(OC(C)C)c2c1 | -16.7% (inactive) | 
